# Laboratory results as given in the supplement of paper PMC5940239.
# Legend:
# [1] = tested on: Madurella mycetomatis MM55; conditions: 7 days
# [2] = tested on: Madurella mycetomatis MM55; test: IC90; higher = less potent; conditions: 7 days
# [3] = tested on: Madurella mycetomatis MM55; test: percent growth relative to solvent control; higher = less inhibition, active = 20 or less; conditions: 100 µM; 7 days
Structure (SMILES),IC50 [1],IC90 [2],percent growth [3]
CCC(Sc1nc2ccccc2o1)C(=O)Nc1nccs1 (centres undefined),37.1 µM,56.5 µM,0.757% (active)
CNC(=O)c1nn(C)c2c1C(C)(C)Cc1cnc(Nc3ccc(N4CCN(C)CC4)cc3)nc1-2,10.7 µM,21.5 µM,0.489% (active)
N=C(N)Nc1ccc(-c2ccc(-c3ccc(NC(=N)N)cc3Cl)o2)c(Cl)c1,11.4 µM,17.8 µM,-6.7% (active)
Cc1nc(-c2ccccn2)nc(N2CCC(Cc3ccccc3)C2)c1Cl (centres undefined),5.1 µM,13.7 µM,6.94% (active)
Cc1ncc(-c2ccnc(Nc3ccc(S(C)(=O)=O)cc3)n2)n1C(C)C,65.9 µM,96.9 µM,6.23% (active)
C[C@@H]1[C@H](O)[C@@H](C)/C=C/C=C/C=C/C=C/C=C/C=C/C=C/[C@H](O[C@@H]2O[C@H](C)[C@@H](O)[C@H](N)[C@@H]2O)C[C@@H]2O[C@](O)(C[C@@H](O)C[C@@H](O)[C@H](O)CC[C@@H](O)C[C@@H](O)CC(=O)O[C@H]1C)C[C@H](O)[C@H]2C(=O)O,9.7 µM,20.1 µM,7.03% (active)
O[C@@H](c1cc(C(F)(F)F)nc2c(C(F)(F)F)cccc12)[C@H]1CCCCN1,38.8 µM,71.5 µM,-1.36% (active)
O=C(NCCc1ccccc1)c1cc(-c2cccnc2)cnc1NCC1CC1,,92.4 µM,1.69% (active)
Cn1c(=O)c2c(S(C)(=O)=O)snc2n(C)c1=O,60 µM,91.5 µM,-0.615% (active)
O=C(Nc1ccc(N2CCNCC2)cc1)c1ccn2ncc(-c3cccc(Cl)c3)c2n1,2.95 µM,4.9 µM,8.12% (active)
